Screening results: PubChem, The Scripps Research Institute Molecular Screening Center
ABHD5 PLIN5 PPI – ABHD5-PLIN5 interaction inhibitors, primary screen, cell lysate, split luciferase complementation, luminescence; Perilipin-5 (Homo sapiens) + 1-acylglycerol-3-phosphate O-acyltransferase ABHD5 (Homo …; Split G. princeps luciferase complementation, 4 h; inhibition, % at 4 µM; 0.78% of 360,000 active;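 active = inhibition above the mean inhibition across every tested compound plus 3 SD, cut at about 22% in these data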;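 note: 0% = DMSO only wells and the 100% control is not disclosed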
Target sequence (Q00G26 whole entry, looked up): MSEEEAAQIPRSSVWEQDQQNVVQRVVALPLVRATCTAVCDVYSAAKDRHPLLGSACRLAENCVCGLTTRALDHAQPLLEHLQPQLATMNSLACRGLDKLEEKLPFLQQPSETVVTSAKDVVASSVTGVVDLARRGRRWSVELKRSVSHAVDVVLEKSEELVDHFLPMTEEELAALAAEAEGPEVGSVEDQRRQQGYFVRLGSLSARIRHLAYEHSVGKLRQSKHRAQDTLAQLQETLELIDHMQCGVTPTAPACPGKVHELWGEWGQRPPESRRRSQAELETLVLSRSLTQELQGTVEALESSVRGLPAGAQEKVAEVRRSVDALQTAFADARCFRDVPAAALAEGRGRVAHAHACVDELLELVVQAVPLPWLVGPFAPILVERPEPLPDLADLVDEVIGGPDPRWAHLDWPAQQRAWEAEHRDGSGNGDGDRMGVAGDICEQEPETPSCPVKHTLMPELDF
Target sequence (Q8WTS1 whole entry, looked up): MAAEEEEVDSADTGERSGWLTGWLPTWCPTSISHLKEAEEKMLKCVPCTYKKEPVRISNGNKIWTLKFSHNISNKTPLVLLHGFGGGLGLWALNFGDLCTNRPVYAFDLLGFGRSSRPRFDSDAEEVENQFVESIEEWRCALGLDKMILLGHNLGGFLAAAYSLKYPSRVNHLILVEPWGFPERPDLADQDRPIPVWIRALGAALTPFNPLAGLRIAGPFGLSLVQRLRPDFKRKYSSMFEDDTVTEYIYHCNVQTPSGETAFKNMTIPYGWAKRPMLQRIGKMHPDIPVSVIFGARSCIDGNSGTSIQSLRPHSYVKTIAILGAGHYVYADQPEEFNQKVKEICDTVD
UHRF1 MBD2 ctr – UHRF1 methylated DNA binding inhibitors, primary screen, counter-screen for MBD2 inhibitor project, biochemical, TR-FRET, human UHRF1, single concentration | E3 ubiquitin-protein ligase UHRF1 (Homo sapiens), Q96T88 | UHRF1 binding to methylated oligo | inhibition, % at 4.4 µM | 0.75% of 370,000 active; in the data active = inhibition above about 21%;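 note: UHRF1 SRA domain binding a hemimethylated CpG hairpin DNA probe; 0% = median of test compound wells and 100% = reference inhibitor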
LEDGF integ inh – blockers of LEDGF/p75-dependent integrase strand transfer – biochemical, TR-FRET, high throughput, primary screen; HIV-1 integrase (with human LEDGF/p75); TR-FRET IN-LEDGF/p75 DNA integration, Eu/Cy5; inhibition, % at 3.7 µM; 0.64% of 370,000 active; AID 743269, 2014;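 active = inhibition above the screen-wide mean plus 3 SD, cut at about 13% in these data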;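 note: signal is the Cy5 over europium emission ratio at 671 and 618 nm; 0% = plate median of compound wells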
rCAG binder – binders of r(CAG) RNA repeats, primary screen, biochemical, fluorescence | r(CAG) RNA repeat, TO-PRO-1 dye displacement fluorescence | inhibition, % at 3 µM | 1.3% of 370,000 active | AID 651821, 2012;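 active = inhibition above the plate cutoff, the mean of all test compounds on that plate plus 3 SD, cut at about 35% in these data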;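 note: 0% = DMSO alone and 100% = 100 µM mitoxantrone as full dye displacement; higher means more dye released from RNA so lower well fluorescence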
MBD2 DNA inh – inhibitors of MBD2 binding to methylated DNA, primary screen, biochemical, TR-FRET, DNA-binding domain, human | AID 686964, 2013 | Methyl-CpG-binding domain protein 2 (Homo sapiens), Q9UBB5 | MBD2 binding to methylated oligonucleotide | inhibition, % at 4.4 µM | 0.31% of 370,000 active; in the data active = inhibition above about 13%
PRMT1 FP inh – PRMT1 methyltransferase inhibitors, primary screen, biochemical, fluorescence polarization; Protein arginine N-methyltransferase 1 (Homo sapiens), Q99873; recombinant PRMT1, activity-based probe fluorescence polarization; inhibition, % at 2.79 µM; 1.3% of 370,000 active;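 active = inhibition above about 21% made by adding two undisclosed values, limit read from the data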
ABHD5 PLIN5 conf – ABHD5-PLIN5 interaction inhibitors, confirmation, biochemical, luminescence; shares compounds with ABHD5 PLIN5 PPI; inhibition, % at 4 µM; 67% of 2,200 active; AID 651612, 2012; in the data active = inhibition above about 23%;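 note: 0% = DMSO vehicle wells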
HNF4 split-luc – HNF4 dimerization inhibitors, counter-screen for ABHD5-PLIN5 interaction inhibitor project, biochemical, split-luciferase complementation, luminescence. shares compounds with ABHD5 PLIN5 PPI. inhibition, % at 4 µM. 77% of 2,200 active. AID 651674, 2012;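 active = mean inhibition across replicate wells exceeding the computed hit threshold, cut at about 13% in these data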;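 note: light from luciferase halves that rejoin when HNF4 fusion proteins dimerize; 0% = DMSO only wells and the 100% control is not given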
The depositor's hits bear a star. An excerpt weighted towards active compounds, which were near 4.1% of everything screened.

For O=C(C=Cc1ccco1)c1cc(Cl)ccc1O the results were ABHD5 PLIN5 PPI 27*, UHRF1 MBD2 ctr 0, LEDGF integ inh 4, rCAG binder 18, MBD2 DNA inh -3, PRMT1 FP inh 10, ABHD5 PLIN5 conf 53* and HNF4 split-luc 34*.
`CC[C@@H](C)[C@@H]1CN([C@@H](C)CN2CCC[C@H]2CN2C(N)=NC[C@@H]2Cc2ccccc2)C(=N)N1CCCC1CCCC1` gave ABHD5 PLIN5 PPI 29*, UHRF1 MBD2 ctr 0, LEDGF integ inh 0, rCAG binder 13, MBD2 DNA inh -2, PRMT1 FP inh 2, ABHD5 PLIN5 conf 11 and HNF4 split-luc -1.
`CC(C)(C)S(=O)N1Cc2cc(C(=O)N[C@@H]3CCN(Cc4ccccc4)C3)nc(-c3cccc(-c4cc5ccccc5o4)c3)c2[C@@H]1CCO` (some centres not stated) gave ABHD5 PLIN5 PPI 26*, UHRF1 MBD2 ctr 0, LEDGF integ inh 3, rCAG binder 13, MBD2 DNA inh -5, PRMT1 FP inh -5, ABHD5 PLIN5 conf 12 and HNF4 split-luc 0.
For CC1=CC(=O)N(c2ccn(C)n2)C1=O the results were ABHD5 PLIN5 PPI 25*, UHRF1 MBD2 ctr -2, LEDGF integ inh 1, rCAG binder -1, MBD2 DNA inh -5, PRMT1 FP inh 9, ABHD5 PLIN5 conf 36* and HNF4 split-luc 39*.
For O=C(NCc1cccs1)C1CCC(CNS(=O)(=O)c2cccc3cccnc23)CC1 (configuration not stated) the results were UHRF1 MBD2 ctr 4, LEDGF integ inh -5, rCAG binder 4, MBD2 DNA inh 4 and PRMT1 FP inh 9.
Cc1sc2nc(COC(=O)CNC(=O)c3cc(F)ccc3F)[nH]c(=O)c2c1C was read as UHRF1 MBD2 ctr 1, LEDGF integ inh 2, rCAG binder 1, MBD2 DNA inh -1 and PRMT1 FP inh 3.
For COc1cccc(-c2cccc3c4c([nH]c23)[C@@H]2C[C@H]3[C@@H](C(=O)N2CC4)[C@H](C)ON3C)c1 the results were UHRF1 MBD2 ctr 0, LEDGF integ inh 3, rCAG binder 3, MBD2 DNA inh -5 and PRMT1 FP inh 2.
`CN(C)CCn1cnc2c(c1=N)C(c1ccccc1)c1ccc3ccccc3c1O2` (configuration not stated) gave ABHD5 PLIN5 PPI 26*, UHRF1 MBD2 ctr 0, LEDGF integ inh 0, rCAG binder 13, MBD2 DNA inh -1, PRMT1 FP inh 2, ABHD5 PLIN5 conf 14 and HNF4 split-luc 0.
CCN(CC)CC(C)(C)C(=O)/C=C/c1ccc(/C=C/C(=O)C(C)(C)CN(CC)CC)cc1 was read as ABHD5 PLIN5 PPI 95*, UHRF1 MBD2 ctr 0, LEDGF integ inh -9, rCAG binder 0, MBD2 DNA inh -1, PRMT1 FP inh 13, ABHD5 PLIN5 conf 101* and HNF4 split-luc 107*.
For O=C1NC(=S)S/C1=C/c1ccc(N2CCOCC2)o1 the results were ABHD5 PLIN5 PPI 44*, ABHD5 PLIN5 conf 42* and HNF4 split-luc 106*.
Screening O=c1[nH]c(/C=C/c2ccccc2)c([N+](=O)[O-])c(=O)[nH]1 returned ABHD5 PLIN5 PPI 27*, UHRF1 MBD2 ctr 0, LEDGF integ inh -6, rCAG binder 3, MBD2 DNA inh -2, PRMT1 FP inh 5, ABHD5 PLIN5 conf 73* and HNF4 split-luc 62*.
`O=C(C=Cc1cccnc1)c1ccccc1` gave ABHD5 PLIN5 PPI 74*, UHRF1 MBD2 ctr 3, LEDGF integ inh -5, rCAG binder 1, MBD2 DNA inh 11, PRMT1 FP inh 12, ABHD5 PLIN5 conf 84* and HNF4 split-luc 81*.
`COc1ccc(CCN2CCC(CN3C(=S)NC[C@@H]3Cc3ccccc3)CC2)cc1OC` gave UHRF1 MBD2 ctr -3, LEDGF integ inh -4, rCAG binder 5, MBD2 DNA inh -1 and PRMT1 FP inh -1.
`COC(=O)c1cccc(OC[C@@H](O)CN2CCC(C(O)(c3ccccc3)c3ccccc3)CC2)c1` gave UHRF1 MBD2 ctr 2, LEDGF integ inh 8, rCAG binder 0, MBD2 DNA inh 2 and PRMT1 FP inh 1.
For O=C(NCc1ccccc1)c1ccc2nccnc2c1 the results were ABHD5 PLIN5 PPI 4, UHRF1 MBD2 ctr 2, LEDGF integ inh 3, rCAG binder -1, MBD2 DNA inh -6 and PRMT1 FP inh -3.
For O=C(Nc1cccc(Cl)c1)Nc1nccs1 the results were ABHD5 PLIN5 PPI -3, UHRF1 MBD2 ctr 2, LEDGF integ inh 4, rCAG binder 11, MBD2 DNA inh 2 and PRMT1 FP inh -1.
COc1ccccc1/C=C/C(=O)c1cc(Br)ccc1OC(=O)c1ccco1 was read as ABHD5 PLIN5 PPI 66*, UHRF1 MBD2 ctr -2, LEDGF integ inh 0, rCAG binder 3, MBD2 DNA inh -1, PRMT1 FP inh -3, ABHD5 PLIN5 conf 94* and HNF4 split-luc 74*.
Screening CC1(C)Cc2c(sc3nc(SCC(=O)NCc4ccco4)n(-c4ccccc4)c(=O)c23)CS1 returned ABHD5 PLIN5 PPI 30*, UHRF1 MBD2 ctr -3, LEDGF integ inh -1, rCAG binder 6, MBD2 DNA inh -4, PRMT1 FP inh 3, ABHD5 PLIN5 conf 16 and HNF4 split-luc 10.
`COc1cc(OC)cc(-c2nnc(NC(=O)CCS(=O)(=O)c3ccc(C)cc3)o2)c1` gave ABHD5 PLIN5 PPI -8, UHRF1 MBD2 ctr -2, LEDGF integ inh 1, rCAG binder 18, MBD2 DNA inh -3 and PRMT1 FP inh -3.
For CC(/C=C/c1ccc(N(C)C)cc1)=N\N=C1\NC(=O)CC(C(=O)Nc2ccccc2)S1 (configuration not stated) the results were ABHD5 PLIN5 PPI 3, UHRF1 MBD2 ctr 0, LEDGF integ inh 1, rCAG binder 32, MBD2 DNA inh -4 and PRMT1 FP inh 2.
For Cc1nn(C)cc1NC(=O)CCSc1nc(-c2ccco2)cc(C(F)(F)F)n1 the results were ABHD5 PLIN5 PPI 88*, UHRF1 MBD2 ctr -1, LEDGF integ inh 3, rCAG binder 0, MBD2 DNA inh 0, PRMT1 FP inh -1, ABHD5 PLIN5 conf 6 and HNF4 split-luc 3.
Screening COC(=O)c1cc2c(c3c4cc(F)ccc4n(S(=O)(=O)c4ccc(OC)cc4)c13)C(=O)N(Cc1ccccc1OC)C2 returned UHRF1 MBD2 ctr -1, LEDGF integ inh -2, rCAG binder 14, MBD2 DNA inh -1 and PRMT1 FP inh 3.
Screening C#CCNC(=O)C[C@@H]1C(=O)N2CCCC3=C2[C@@]1(C(=O)OC)CCCC3 returned UHRF1 MBD2 ctr -1, LEDGF integ inh 0, rCAG binder 3, MBD2 DNA inh 0 and PRMT1 FP inh 1.
